# About 79,000 compounds went through this panel and 15% of them were active in at least one assay; those are over-represented in the sample as a whole. Values without a mark were called inactive. Calls of active or inactive are those of the source. Rule as the data show it: active = growth inhibition above about 70%; inactive = the rest.
# Columns and labels:
# [1] = NCI Yeast Anticancer Drug Screen. Data for the rad50 strain (AID 155);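 also: 0% = growth of vehicle-only cultures of the same strain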; details: S. cerevisiae rad50 strain growth inhibition, active compounds read high
# Summary of the method: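 Inhibition values express reduced yeast growth in compound-treated cultures relative to vehicle-treated controls.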
# [2] = NCI Yeast Anticancer Drug Screen. Data for the mec2-1 strain (AID 157); details: S. cerevisiae mec2-1 strain, active compounds read high
# Summary of the method: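 Readout is yeast growth inhibition, normalised to vehicle-treated controls, in the mec2-1 strain exposed to compound.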
# [3] = NCI Yeast Anticancer Drug Screen. Data for the sgs1 mgt1 strain (AID 161);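 also: 0% = growth of cultures given vehicle only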; details: S. cerevisiae sgs1 mgt1 strain, active compounds read high
# Summary of the method: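 Yeast cells carrying a defined DNA-repair defect were exposed to test compounds. Growth inhibition was measured relative to vehicle-treated controls.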
# [4] = NCI Yeast Anticancer Drug Screen. Data for the cln2 rad14 strain (AID 165);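 also: 0% = growth equal to vehicle treated cultures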; details: S. cerevisiae cln2 rad14 strain, active compounds read high
# Summary of the method: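 Relative to vehicle controls, growth inhibition of compound-treated cln2 rad14 yeast was recorded.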
# [5] = NCI Yeast Anticancer Drug Screen. Data for the bub3 strain (AID 167); details: S. cerevisiae bub3 mutant strain, active compounds read high
# Summary of the method: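 Steps: expose the mutant yeast strain to compound; grow alongside vehicle-treated cultures; measure growth; express inhibition against the vehicle cultures.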
# [6] = NCI Yeast Anticancer Drug Screen. Data for the mlh1 rad18 strain (AID 175); details: S. cerevisiae mlh1 rad18 strain growth inhibition, active compounds read high
# Summary of the method: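 Test agents were incubated with a yeast strain of defined genotype (DNA damage repair defect). Inhibition of growth was derived by comparison with vehicle-exposed cultures.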
# [7] = at 5.0 µM (retest, dose inferred, filed as 0.5)
# [8] = at 50.0 µM (retest, dose inferred, filed as 5.0)
Compound,"growth inhibition [1, 7]","growth inhibition [1, 8]",growth inhibition ([1]; at 50.0 µM),"growth inhibition [2, 7]","growth inhibition [2, 8]",growth inhibition ([2]; at 50.0 µM),"growth inhibition [3, 7]","growth inhibition [3, 8]",growth inhibition ([3]; at 50.0 µM),"growth inhibition [4, 7]","growth inhibition [4, 8]",growth inhibition ([4]; at 50.0 µM),"growth inhibition [5, 7]","growth inhibition [5, 8]",growth inhibition ([5]; at 50.0 µM),"growth inhibition [6, 7]","growth inhibition [6, 8]",growth inhibition ([6]; at 50.0 µM)
CCCCCCCCCCCCCCCC[N+](C)(C)C(C)c1ccccc1 (configuration not stated),98% (active),98% (active),90.5% (active),98% (active),99% (active),90.7% (active),99% (active),99% (active),90.5% (active),99% (active),99% (active),86% (active),98% (active),98% (active),92.6% (active),98% (active),97% (active),91.8% (active)
CC(SC1=CC(=O)c2c(O)ccc(O)c2C1=O)C(=O)O (configuration not stated),9%,-19%,22.6%,-4%,-2%,11.8%,19%,5%,19.9%,-5%,-6%,-27.6%,-6%,-5%,4%,-5%,-6%,25.1%
Cc1cccc(NC(=O)c2cc3cc(N=Nc4ccccc4Cl)ccc3oc2=O)c1,6%,6%,78.5% (active),-2%,-2%,70% (active),22%,22%,75.4% (active),3%,3%,35%,6%,6%,78.3% (active),7%,7%,70.7% (active)
Cc1ccc(C)c(N(c2ccccc2[N+](=O)[O-])S(C)(=O)=O)c1,5%,20%,99.5% (active),19%,36%,99.5% (active),5%,22%,99.6% (active),5%,21%,99.3% (active),-2%,16%,99.4% (active),-5%,10%,99.2% (active)
OC(CC(O)(C(F)(F)Cl)C(F)(F)Cl)c1ccccc1 (configuration not stated),31%,66%,88.1% (active),10%,62%,90.7% (active),42%,72% (active),92.1% (active),35%,58%,85.8% (active),37%,69%,88.6% (active),26%,59%,89.3% (active)
OCC1CCCCCCCCCCC1,-2%,90% (active),98.2% (active),0%,66%,75.2% (active),1%,22%,94.3% (active),1%,30%,92.3% (active),10%,58%,94.7% (active),-1%,51%,89.2% (active)
COC(=O)C1(OC(=O)CCC(=O)O)C(=O)NC2=C1C(=O)c1ccccc1C2=O (configuration not stated),1%,9%,75.8% (active),2%,-58%,12%,2%,13%,47.8%,2%,6%,38.5%,-42%,16%,32.9%,1%,17%,47.2%
N#CC(Br)(C#N)Cc1ccccc1,1%,100% (active),98.8% (active),8%,100% (active),99.6% (active),-11%,90% (active),99.1% (active),-10%,99% (active),99.2% (active),9%,100% (active),99.5% (active),-10%,100% (active),99.3% (active)
C/C(=N\NC(=S)N1CCN(c2cnccn2)CC1)c1ccccn1,24%,98% (active),91.4% (active),23%,99% (active),89.9% (active),19%,99% (active),86.1% (active),10%,99% (active),88.2% (active),30%,99% (active),85.3% (active),28%,99% (active),91.7% (active)
N#COc1ccc(Oc2ccc(OC#N)cc2)cc1,-4%,-3%,-12.9%,-30%,14%,-22.8%,26%,-3%,90.2% (active),-2%,29%,25.8%,-5%,46%,40%,-12%,-15%,25.3%
[Cl][Sn]([O][Sn]([Cl])([c]1ccccc1)[CH]1CCCCC1)([c]1ccccc1)[CH]1CCCCC1 (configuration not stated),6%,97% (active),88% (active),7%,99% (active),90.3% (active),12%,99% (active),90.8% (active),-11%,98% (active),90.1% (active),2%,99% (active),89.6% (active),5%,97% (active),92% (active)
CC(=O)c1sc2c(c1O)c(=O)n(-c1ccccc1)c(=S)n2-c1ccccc1,-4%,75% (active),68.3%,19%,83% (active),67.4%,10%,88% (active),75.5% (active),16%,95% (active),80% (active),25%,94% (active),58.4%,-11%,87% (active),29.9%
CCC(C)(O)C#Cc1ccc(C)nc1 (configuration not stated),2%,6%,16.1%,0%,3%,9.4%,-2%,2%,7.7%,0%,-1%,14.5%,1%,-1%,13.8%,-12%,4%,0.4%
O=C1Oc2cc3c(c4cccc1c24)OCN(c1ccccc1)C3,-22%,25%,62.5%,-24%,19%,49.9%,-11%,18%,78.2% (active),-15%,15%,35%,-17%,25%,49%,-5%,49%,58%
Nc1ccc2c(c1)S(=O)(=O)c1cc(N)ccc1-2,22%,27%,41.4%,19%,15%,18.8%,20%,19%,-29%,18%,25%,5.8%,22%,27%,-17.8%,26%,25%,-43.8%
CCC(=O)OC1=C(Br)C(=O)c2ccccc2C1=O,14%,85% (active),89.6% (active),17%,94% (active),57.4%,25%,68%,80.3% (active),4%,68%,1.15%,18%,96% (active),18.9%,38%,85% (active),76.6% (active)
Cc1ccc(C)c(NC(=O)CCC(=O)CC(=O)c2ccncc2)c1,-4%,12%,-32%,3%,4%,7.45%,8%,4%,16.8%,-4%,3%,1.25%,-7%,4%,10.7%,0%,-1%,24.1%
COC(=O)c1c(C(N)=O)c(C)n(NC(=O)Nc2ccccc2)c1C,25%,93% (active),96.2% (active),24%,95% (active),85.1% (active),41%,94% (active),95% (active),32%,91% (active),81.4% (active),37%,92% (active),86.2% (active),63%,95% (active),87.8% (active)
COC(=O)CCC(=O)N1C/C(=C\c2ccccc2)C(=O)/C(=C/c2ccccc2)C1,5%,41%,88.6% (active),23%,42%,95.3% (active),5%,56%,92.5% (active),9%,19%,16.5%,2%,22%,92.5% (active),7%,38%,95% (active)

# Source: PubChem BioAssay (NCI)
